Cycloheximide cs: affects cycloheximide protein synthesis inhibition readout, counter-screen; max response, %; AID 2314; cell reporter, cycloheximide protein synthesis inhibition counterscreen; 300,000 tested, 12% active; in the data active = max response mostly above about 13%, no sharp cut-off; inactive = mostly below about 14%; note: read at 38.3 µM for the half of the compounds with a filed dose; 0% is about no effect
Lassa entry inh: Lassa virus entry inhibition; Lassa virus pseudotype entry inhibition, cell reporter; Potency, µM (titrated, usually from 37.9 µM), for inactives: at the top dose activity change, negative = inhibition, hits mostly inhibitors; 300,000 tested, 1.2% active; AID 540256; calls by dose curve; tested in HEK293 cells; note: potency is the fitted concentration of half-maximal effect; % is set by controls: 0 for no effect and ±100 for the full control effect; nearly all actives have a fitted effect of over 50% in size
Pf growth 48h: P. falciparum growth inhibition at 48 hours (one generation); P. falciparum luciferase growth in erythrocytes, 48 h; Potency, µM (top dose mostly 28.7 µM), for the others: at the top dose activity change, negative = inhibition, hits mostly inhibitors; 310,000 tested, 5.9% active; AID 504832; note: potency is the fitted concentration of half-maximal effect; % is set by controls: 0 for no effect and ±100 for the full control effect
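A one-generation exposure of luciferase-tagged malaria parasites in RPMI 1640/Albumax erythrocyte culture, 37 C and 5% CO2. Inhibition is inferred from decreased luminescence after adding detection reagent.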
Pf growth 96h: P. falciparum growth inhibition at 96 hour, primary screen for plastid delayed-death inhibitors; 320,000 tested, 6.9% active; Potency, µM (series often up to 28.7 µM), inactives show at the highest dose activity change, negative = inhibition, usual class: inhibitors; P. falciparum luciferase reporter growth, 96 h; note: potency is the fitted concentration of half-maximal effect; % is set by controls: 0 for no effect and ±100 for the full control effect
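Parasite growth measured via integrated firefly luciferase reporter in P. falciparum. Infected erythrocytes at 2% hematocrit, 0.05% parasitemia final were treated 96 hours at 37 C under 5% CO2, and luminescence was read.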
Shiga toxin inh: inhibitors of Shiga toxin in Vero cells | inhibition, % at 38.7 µM | AID 2315 | 290,000 tested, 9.2% active | Vero cells, Shiga toxin protein synthesis inhibition reporter; in the data active = inhibition mostly above about 28%, no sharp cut-off; inactive = mostly below about 43%; note: 0% is about no effect
Marburg entry inh: Marburg virus entry inhibition; AID 540276; Marburg virus pseudotyped entry inhibition, cell reporter; Potency, µM (highest dose often 37.8 µM), for the others: at the top dose activity change, negative = inhibition, most hits filed as inhibitors; 300,000 tested, 1.8% active; calls by dose curve; tested in HEK293 cells; note: potency is the fitted concentration of half-maximal effect; % is set by controls: 0 for no effect and ±100 for the full control effect
* hit, by the source's call; [ ] = remark or other dose. Sampled rows, rich in hits. Any-hit rate of the full collection: about 19%. Unless noted, calls come from the whole dose curve; as a rule, active = well fitted inhibition curve with a large enough effect; inconclusive = small, poorly fitted or top-dose-only effect, or another doubt; inactive = no such curve, though single readings can be large or run the other way.

How did CC(=O)c1sc(N/N=C/c2cccc(O)c2)nc1C do in these assays?
Cycloheximide cs: 40*; Pf growth 48h: 151%; Pf growth 96h: 162%; Shiga toxin inh: 50*

Results for O=C(NCCC1=CCCCC1)c1ccc(Cl)cc1 ?
Cycloheximide cs: 33*; Pf growth 48h: 101%; Pf growth 96h: 87%; Shiga toxin inh: 46

Results for CC(=O)Nc1ccc(S(=O)(=O)NC2=C(N3CCN(Cc4ccccc4)CC3)C(=O)c3ccccc3C2=O)cc1 ?
Cycloheximide cs: 10; Lassa entry inh: inconclusive; Pf growth 96h: 1.2µM*; Shiga toxin inh: 19; Marburg entry inh: inconclusive

Results for C/C(=N/N=C(/N)SCc1ccccc1)C(C)(C)C ?
Cycloheximide cs: 27*; Lassa entry inh: 2%; Pf growth 48h: 27%; Pf growth 96h: -14%; Shiga toxin inh: 37; Marburg entry inh: 2%

What do the screens show for `CCn1c(SCc2nc(-c3cccs3)no2)nnc1-c1c[nH]c2ccccc12`?
Cycloheximide cs: -2; Lassa entry inh: 20µM*; Pf growth 48h: inconclusive; Shiga toxin inh: -5; Marburg entry inh: inconclusive

Results for COc1ccccc1C(=O)Nc1cccc2cccnc12 ?
Cycloheximide cs: 39*; Lassa entry inh: 21%[46.1 µM]; Pf growth 48h: 35%; Pf growth 96h: -35%; Shiga toxin inh: 42; Marburg entry inh: -1%[46.1 µM]

Results for COc1cc(C)c(NC(=O)COc2ccc3c(c2)CCC3)cc1OC ?
Lassa entry inh: 0%; Pf growth 48h: 1%; Pf growth 96h: 4%; Marburg entry inh: 11%

Results for CS(=O)(=O)NCCSCc1c(Cl)cccc1Cl ?
Cycloheximide cs: 1; Lassa entry inh: -8%; Pf growth 48h: 9%; Shiga toxin inh: -22; Marburg entry inh: 3%

What do the screens show for `COC(=O)c1[nH]c2cccc(OC)c2c1NC(=O)CCN1CCN(c2cccc(Cl)c2)CC1`?
Cycloheximide cs: -3; Pf growth 48h: inconclusive; Pf growth 96h: inconclusive; Shiga toxin inh: -9; Marburg entry inh: 0%

Results for COc1cc(C(=O)N=c2sc3ccccc3n2C)cc(OC)c1OC ?
Cycloheximide cs: 16; Lassa entry inh: inconclusive; Pf growth 48h: -13%; Pf growth 96h: inconclusive; Shiga toxin inh: 7; Marburg entry inh: inconclusive

How did CN1CCc2nc3ccc(Cl)cc3c(-c3ccccc3Cl)c2C1 do in these assays?
Cycloheximide cs: -1; Lassa entry inh: -9%; Pf growth 48h: inconclusive; Pf growth 96h: inconclusive; Shiga toxin inh: -10; Marburg entry inh: inconclusive

Results for O=C(/C=C/c1ccc(Cl)cc1)NCc1cccs1 ?
Cycloheximide cs: 53*; Lassa entry inh: 5.8µM*; Pf growth 48h: 70%; Pf growth 96h: 13%; Shiga toxin inh: 92*; Marburg entry inh: -3%

Results for COc1ccc(-n2nc(C)c3c(C(F)(F)F)cc(-c4cccnc4)nc32)cc1 ?
Lassa entry inh: -5%[46.1 µM]; Marburg entry inh: 2%[46.1 µM]

What do the screens show for `C/C(=C\c1ccccc1F)C(=O)c1c(C)cc(C)[nH]c1=O`?
Cycloheximide cs: -2; Lassa entry inh: 0%; Pf growth 48h: -7%; Pf growth 96h: inconclusive; Shiga toxin inh: -5; Marburg entry inh: 5%

What do the screens show for `c1ccc(Oc2cccc(OCCCn3cncn3)c2)cc1`?
Cycloheximide cs: 15; Lassa entry inh: 9%; Pf growth 48h: -8%; Pf growth 96h: -1%; Shiga toxin inh: 11; Marburg entry inh: 20%[46.1 µM]

What do the screens show for `COc1ccc(-n2nc(C(=O)Nc3ccccn3)c3c4ccccc4n(C)c3c2=O)cc1`?
Lassa entry inh: 10%[46.1 µM]; Marburg entry inh: inconclusive

How did Cc1oc(-c2ccc3c(c2)OCCO3)cc1C(=O)NC(Cc1ccccc1)C(=O)O (stereo not drawn) do in these assays?
Cycloheximide cs: 2; Lassa entry inh: 4%; Pf growth 48h: -18%; Pf growth 96h: 22%; Shiga toxin inh: 41; Marburg entry inh: -12%[46.1 µM]

Results for CCCCCC(=O)c1c(O)cc(OC)c(Cl)c1O ?
Cycloheximide cs: 26*; Shiga toxin inh: 93*

Results for N#Cc1ccccc1CSc1ccccn1 ?
Cycloheximide cs: -4; Lassa entry inh: -10%; Pf growth 48h: -17%; Pf growth 96h: 14%; Shiga toxin inh: 23; Marburg entry inh: 15%

What do the screens show for `COc1ccc(CNC(=O)CN2C(=O)NC(Cc3ccccc3)(c3ccccc3)C2=O)cc1OC` (stereo not drawn)?
Pf growth 48h: inconclusive; Pf growth 96h: 15µM*

What do the screens show for `Cc1ccc(S(=O)(=O)N2CCCOC2CNC(=O)C(=O)NCc2ccco2)cc1` (stereo not drawn)?
Cycloheximide cs: -6; Lassa entry inh: 13%; Pf growth 48h: 6%; Pf growth 96h: inconclusive; Shiga toxin inh: -5; Marburg entry inh: 7%

Results for Cc1sc2ncnc(N[C@@H](Cc3c[nH]c4ccccc34)C(=O)O)c2c1C ?
Cycloheximide cs: -2; Lassa entry inh: 2%; Pf growth 48h: 13%; Pf growth 96h: 0%; Shiga toxin inh: 3; Marburg entry inh: inconclusive

How did Cn1nnnc1Sc1ncnc2scc(-c3ccc(Cl)cc3)c12 do in these assays?
Pf growth 48h: 6.6µM*; Pf growth 96h: 3.7µM*

What do the screens show for `Cc1cc(-c2nc3cccnc3s2)ccc1NS(=O)(=O)c1cccs1`?
Cycloheximide cs: 48*; Pf growth 48h: 256%; Pf growth 96h: 167%; Shiga toxin inh: 138*

How did C[C@@H]1CC2C3CCC4=CC(=O)C=C[C@]4(C)[C@@]3(F)[C@@H](O)C[C@]2(C)[C@@]1(O)C(=O)COC(=O)c1cccc(S(=O)(=O)O)c1 (stereo partly drawn) do in these assays?
Pf growth 48h: -2%; Pf growth 96h: 1%

What do the screens show for `N#C/C(=C\c1ccc(O)cc1)C(=O)N1CCCC1`?
Cycloheximide cs: 10; Pf growth 48h: -15%; Pf growth 96h: -25%; Shiga toxin inh: 21

Results for O=C(Nc1cccc(S(=O)(=O)N2CCCC2)c1)c1cc(-c2ccccn2)nc2ccccc12 ?
Cycloheximide cs: 8; Lassa entry inh: inconclusive; Pf growth 48h: 12µM*; Pf growth 96h: inconclusive; Shiga toxin inh: -9; Marburg entry inh: 7.9µM*

What do the screens show for `Cc1ccc(Cn2ccc(NC(=O)c3cc(C)on3)n2)cc1`?
Cycloheximide cs: 29*; Lassa entry inh: 10%; Shiga toxin inh: 52; Marburg entry inh: inconclusive

What do the screens show for `CCCC(C)c1nc(C(N)=O)c2[nH]c(=O)n(-c3ccc(OC)cc3OC)c2n1` (stereo not drawn)?
Cycloheximide cs: 2; Pf growth 48h: 2%; Pf growth 96h: -15%; Shiga toxin inh: -15
